Each structure is given as a SMILES string. Compounds without any hit were thinned out: in the full panel of roughly 83,000, 20% have a hit.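 Note: values are percent growth. 100 is the growth of untreated cells, values between 100 and 0 indicate rising inhibition; between -100 and 0 indicates cell death.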 A number with no mark means an inactive call. Activity calls are given as the source filed them. Rule for the calls: active = growth percent below 10; inactive = the rest.

Test systems include SK-MEL-2 melanoma; EKVX NSCLC; SN12C renal; UO-31 renal; TK-10 renal; ACHN renal; CAKI-1 renal; A498 renal; CCRF-CEM leukemia; MOLT-4 leukemia; SR leukemia; RPMI-8226 leukemia; OVCAR-8 ovarian; OVCAR-5 ovarian; OVCAR-4 ovarian; SK-OV-3 ovarian; IGROV1 ovarian; OVCAR-3 ovarian; HS 578T breast; NCI/ADR-RES ovarian.
Assay in all cases: NCI-60 one-dose screen, 48 h (100 = growth as untreated, 0 = no growth, -100 = all killed)
Conditions in all cases: 10 µM unless noted

With `COc1ccc(C(=O)c2cc3c(N)c(C(=O)Nc4ccccc4)sc3nc2C)cc1`, the growth was 54.8% in the test on SK-MEL-2 melanoma; 50.4% in the test on EKVX NSCLC; 32.1% with SN12C renal; 52.3% with UO-31 renal; 65.2% in the test with TK-10 renal; 42.7% in the test with ACHN renal. Moreover, the growth is 40% with CAKI-1 renal; -1.62% (active) in the test with A498 renal; 10.4% in the test on CCRF-CEM leukemia; 18.3% in the test with MOLT-4 leukemia; 8.41% (active) in the test with SR leukemia; 14.3% in the test on RPMI-8226 leukemia. Also, the growth was 25.5% in the test on OVCAR-8 ovarian; 38.8% with OVCAR-5 ovarian; 74.8% in the test on OVCAR-4 ovarian; 33% in the test with SK-OV-3 ovarian; 39% in the test with IGROV1 ovarian; -4.41% (active) in the test on OVCAR-3 ovarian. Besides, the growth in the test on HS 578T breast was 10.6%; in the test on NCI/ADR-RES ovarian, 14.8%.
For `CN1CCN(Cc2ccc(NC(=O)c3cncc(C#Cc4cnc(N)c5ccc(F)cc45)c3)cc2C(F)(F)F)CC1`, the growth is -55.1% (active) in the test with SK-MEL-2 melanoma; 42% with EKVX NSCLC; 13.2% in the test with SN12C renal; -3.87% (active) with UO-31 renal; 24.1% with TK-10 renal; 6.63% (active) with ACHN renal. In addition, the growth in the test with CAKI-1 renal is 19.7%; in the test on A498 renal, 25%; with CCRF-CEM leukemia it was -8.78% (active); in the test with MOLT-4 leukemia, 13.1%; in the test with SR leukemia, -25.9% (active); in the test on RPMI-8226 leukemia, 4.27% (active). Further, the growth was 33.9% in the test on OVCAR-8 ovarian; 44.7% in the test with OVCAR-5 ovarian; 30.9% with OVCAR-4 ovarian; -4.24% (active) with SK-OV-3 ovarian; 0.192% (active) with IGROV1 ovarian; 19.7% with OVCAR-3 ovarian. Further, the growth in the test with HS 578T breast was 11.4%; with NCI/ADR-RES ovarian, 35.3%.
As to `COc1ccc(-c2cc(-c3ccccc3)nc(N3CCN(CCNc4ccnc5cc(Cl)ccc45)CC3)n2)cc1`, the growth in the test on SK-MEL-2 melanoma was -9.46% (active); with EKVX NSCLC, 79.9%; in the test with SN12C renal, -43.3% (active); with UO-31 renal, -4.9% (active); in the test on TK-10 renal, -13.4% (active); in the test with ACHN renal, 66.3%. Also, the growth with CAKI-1 renal was -24.9% (active); in the test with A498 renal, 15.3%; with CCRF-CEM leukemia, 3.98% (active); with MOLT-4 leukemia, -1.76% (active); with SR leukemia, 7.06% (active); with RPMI-8226 leukemia, -28.2% (active). For the same compound, the growth was -81% (active) in the test on OVCAR-8 ovarian; 48.2% in the test with OVCAR-5 ovarian; -27.6% (active) in the test with OVCAR-4 ovarian; 112% in the test on SK-OV-3 ovarian; -74% (active) with IGROV1 ovarian; 7.81% (active) in the test with OVCAR-3 ovarian. Further, the values for the growth in the test with HS 578T breast and in the test on NCI/ADR-RES ovarian were 66.4% and -63.2% (active), respectively.
With `CC(=O)c1ccc(Nc2nccc(-c3ccc4ccccc4c3)n2)cc1`, the growth in the test on SK-MEL-2 melanoma was 91.7%; in the test with EKVX NSCLC it was 96.5%; in the test with SN12C renal it was 101%; in the test on UO-31 renal, 86.1%; in the test with TK-10 renal, 87.2%; with ACHN renal it was 98.8%. Also, the growth with CAKI-1 renal was 104%; with A498 renal, 1.1% (active); in the test on CCRF-CEM leukemia, 88.3%; in the test on MOLT-4 leukemia, 74.4%; with SR leukemia, 42.6%; in the test on RPMI-8226 leukemia it was 90%. The growth in the test with OVCAR-8 ovarian is 96.6%; in the test with OVCAR-5 ovarian, 99.8%; in the test with OVCAR-4 ovarian, 105%; in the test with SK-OV-3 ovarian, 99.3%; in the test on IGROV1 ovarian it was 86.3%; in the test on OVCAR-3 ovarian it was 99.3%. Moreover, the growth in the test on HS 578T breast was 86.2%; in the test on NCI/ADR-RES ovarian, 84%.
For the compound `N#CSc1c[nH]c2cccc(/C=C/C(=O)/C=C(O)/C=C/c3cccc4[nH]cc(SC#N)c34)c12`, the growth was -58.8% (active) with SK-MEL-2 melanoma; -23.9% (active) with EKVX NSCLC; -71.2% (active) in the test on SN12C renal; -87.3% (active) with UO-31 renal; -44.8% (active) in the test with TK-10 renal; -85.6% (active) in the test on ACHN renal. In addition, the growth in the test on CAKI-1 renal is -70% (active); with A498 renal, -12.7% (active); in the test on CCRF-CEM leukemia, -22.1% (active); in the test with MOLT-4 leukemia, -39% (active); in the test on SR leukemia it was 0.385% (active); in the test on RPMI-8226 leukemia it was -28.9% (active). Further, the growth in the test on OVCAR-8 ovarian was -34.2% (active); with OVCAR-5 ovarian it was -69.6% (active); with OVCAR-4 ovarian, -20.1% (active); with SK-OV-3 ovarian, -24% (active); in the test on IGROV1 ovarian, -37.4% (active); in the test with OVCAR-3 ovarian it was -17.6% (active). For the same compound, the growth in the test with HS 578T breast is 22.8%; in the test with NCI/ADR-RES ovarian it was 39.9%.
On to `COc1ccc(/C=C/C(c2cc(OC)c(OC)c(OC)c2)n2ccnc2)cc1O` (stereo not given), for which the growth is 41.7% in the test with SK-MEL-2 melanoma; 81.2% in the test with EKVX NSCLC; 57.2% with SN12C renal; 59.9% in the test on UO-31 renal; 84.5% with TK-10 renal; 46.3% with ACHN renal. Moreover, the growth with CAKI-1 renal was 60.2%; with A498 renal, 67.5%; in the test on CCRF-CEM leukemia, 37.1%; in the test with MOLT-4 leukemia, 31.9%; in the test on SR leukemia, 6.18% (active); in the test with RPMI-8226 leukemia, 15.1%. The growth in the test on OVCAR-8 ovarian was 41%; with OVCAR-5 ovarian it was 103%; with OVCAR-4 ovarian, 78.8%; with SK-OV-3 ovarian it was 33.5%; in the test on IGROV1 ovarian, 55.7%; with OVCAR-3 ovarian it was 4.86% (active). In addition, the results for the growth with HS 578T breast and in the test on NCI/ADR-RES ovarian were 32.1% and 45.7%, respectively.
In the case of `O=C1C(Nc2ccccn2)=C(I)C(=O)c2ncccc21`, the growth in the test on SK-MEL-2 melanoma was -53.7% (active); in the test with EKVX NSCLC it was -7.46% (active); with SN12C renal, -70.8% (active); in the test on UO-31 renal, -97.7% (active); in the test on TK-10 renal, -21.4% (active); with ACHN renal, -36.1% (active). Also, the growth in the test with CAKI-1 renal was 5.77% (active); in the test on A498 renal, 68.2%; in the test on CCRF-CEM leukemia it was 3.29% (active); in the test on MOLT-4 leukemia, -25.4% (active); in the test with SR leukemia, 2% (active); in the test on RPMI-8226 leukemia it was -15.5% (active). Further, the growth with OVCAR-8 ovarian was -15.3% (active); in the test on OVCAR-5 ovarian, -55.3% (active); in the test on OVCAR-4 ovarian, -53.3% (active); with SK-OV-3 ovarian, -44.9% (active); with IGROV1 ovarian, -67.5% (active); in the test with OVCAR-3 ovarian, -48.4% (active). The growth is -10.1% (active) with HS 578T breast and -7.85% (active) in the test with NCI/ADR-RES ovarian.
As for `COc1cccc(CCNc2ncnc3c2ncn3Cc2nnc3c4ccccc4c(Cl)nn23)c1`, the growth with SK-MEL-2 melanoma is 20.2%; in the test on EKVX NSCLC it was 73.9%; in the test on SN12C renal, 46.9%; in the test with UO-31 renal, 25.2%; in the test with TK-10 renal, 67.4%; with ACHN renal it was 24.9%. The growth is 18.3% with CAKI-1 renal; 83.4% in the test with A498 renal; 34% in the test on CCRF-CEM leukemia; 20.8% in the test on MOLT-4 leukemia; 33.5% in the test on SR leukemia; 48.8% with RPMI-8226 leukemia. In addition, the growth is 40.3% with OVCAR-8 ovarian; 102% in the test with OVCAR-5 ovarian; 57.5% with OVCAR-4 ovarian; 3.23% (active) in the test with SK-OV-3 ovarian; 40% with IGROV1 ovarian; 64% in the test with OVCAR-3 ovarian. The values for the growth with HS 578T breast and in the test with NCI/ADR-RES ovarian were 40.8% and 40.7%, respectively.
